Measured values from PMC3218832.

The sequences below were run against T1, RELB subunit;p52 subunit (Homo sapiens;Homo sapiens, UniProt Q01201;Q00653 120-401;4-332) (assay: protein binding microarray; high values mean tight binding). Details: dsDNA, one strand shown.
T1 sequence 1: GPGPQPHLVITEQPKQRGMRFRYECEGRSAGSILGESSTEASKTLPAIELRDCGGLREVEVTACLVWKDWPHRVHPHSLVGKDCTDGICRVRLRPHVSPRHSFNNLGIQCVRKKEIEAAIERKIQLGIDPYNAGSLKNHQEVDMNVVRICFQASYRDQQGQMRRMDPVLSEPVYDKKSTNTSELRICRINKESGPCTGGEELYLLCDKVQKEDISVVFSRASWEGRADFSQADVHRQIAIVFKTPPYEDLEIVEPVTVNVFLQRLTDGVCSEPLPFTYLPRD
T1 sequence 2: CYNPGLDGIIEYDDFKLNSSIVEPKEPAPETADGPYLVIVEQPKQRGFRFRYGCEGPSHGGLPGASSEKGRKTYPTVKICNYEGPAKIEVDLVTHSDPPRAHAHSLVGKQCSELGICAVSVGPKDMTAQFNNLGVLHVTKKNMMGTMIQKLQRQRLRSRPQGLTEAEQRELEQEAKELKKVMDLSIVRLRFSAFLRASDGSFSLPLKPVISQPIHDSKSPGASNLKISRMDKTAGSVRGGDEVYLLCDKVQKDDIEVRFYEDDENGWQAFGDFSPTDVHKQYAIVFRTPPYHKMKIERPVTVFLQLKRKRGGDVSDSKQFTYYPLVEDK

Sequence	binding signal [z-score]
AAAGAAGTCCT	-0.875
GAGTTCTCCCC	1.07
CGGATTGCCCC	0.607
CAAGGAGCCCC	0.0984
GAAGACACCCC	0.105
GGGTGTGTCCC	0.593
CGGGGCATCCT	0.34
AGAAGTCTCCT	-0.985
AGGTACATCCT	-0.293
GAATTGTCCCC	1.61
CAAAACACCCC	1.03
AAGGTATTCCT	-0.266
AAATGCCCCCC	1.57
CAAAGGCTCCT	-1.07
AAAGTTACCCT	0.191
CAATGACTCCT	-0.995
CAGAAGGCCCC	-0.262
CAGAGATTCCT	-1
AAAGTGCCCCC	1.17
AAGGGGCTCCT	0.791

Sequence	binding signal [z-score]
GGGATAGTCCC	1.6
CGGGTATCCCC	1.59
AAGGTCCCCCC	1.74
CGATGTGTCCC	0.0454
AGAGGCGTCCC	0.267
GAAGAGCCCCT	0.833
AGGGTGGTCCC	0.266
CGAAGCTTCCC	-0.463
GAGAATGTCCT	-0.926
AGGAATGCCCT	-0.494
GGAGATATCCT	-0.872
GAAGGTGCCCT	-0.597
CGGTTCATCCT	-0.765
AGAGGTCTCCC	-0.00582
AGATGTTCCCT	-0.091
AGAGATGCCCT	-0.94
AAGATTCTCCT	-0.819
CGGGATGCCCC	1.28
GAATAGGTCCT	-0.501
